# Pf growth 96h – Primary qHTS for delayed death inhibitors of the malarial parasite plastid, 96 hour incubation; Potency, µM (doses to about 28.7 µM), inactives show top-dose activity change, negative = inhibition, usual class: inhibitors; actives 6.9% (n = 320,000); P. falciparum luciferase reporter growth, 96 h; note: potency is the fitted concentration of half-maximal effect; % is set by controls: 0 for no effect and ±100 for the full control effect
#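 Compounds incubated with erythrocytes infected by luciferase-expressing P. falciparum (2% hematocrit, 0.05% parasitemia final) for 96 hours, 37 C in 5% CO2. Growth inhibition scored as decreased luciferase luminescence.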
# Shiga toxin inh – A qHTS for Small Molecule Inhibitors of Shiga Toxin. inhibition, % at 38.7 µM. Vero cells, Shiga toxin protein synthesis inhibition reporter. actives 9.2% (n = 290,000); in the data active = inhibition mostly above about 28%, no sharp cut-off; inactive = mostly below about 43%; note: 0% is about no effect
# Cycloheximide cs – Cycloheximide Counterscreen for Small Molecule Inhibitors of Shiga Toxin | actives 12% (n = 300,000) | cell reporter, cycloheximide protein synthesis inhibition counterscreen | max response, %; in the data active = max response mostly above about 13%, no sharp cut-off; inactive = mostly below about 14%; note: read at 38.3 µM for the half of the compounds with a filed dose; 0% is about no effect
# Pf growth 48h – Primary qHTS for delayed death inhibitors of the malarial parasite plastid, 48 hour incubation; Potency, µM (top dose mostly 28.7 µM), for the others: at the top dose activity change, negative = inhibition, actives largely listed as inhibitors; actives 5.9% (n = 310,000); P. falciparum luciferase growth in erythrocytes, 48 h; AID 504832, 2011; note: potency is the fitted concentration of half-maximal effect; % is set by controls: 0 for no effect and ±100 for the full control effect
#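 Read-out is firefly luciferase luminescence from an integrated reporter in P. falciparum, so falling signal marks reduced parasite growth. Infected erythrocytes were at 2% hematocrit and 0.1% parasitemia (final) in Albumax-supplemented RPMI 1640.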
# HCMV antiviral – qHTS Assay for inhibitors of the human cytomegalovirus (HCMV). actives 4.5% (n = 410,000). activity change, negative = inhibition, % at 57.5 µM. HFF cells, HCMV-luciferase reporter, 72 h; active compounds read low; in the data active = activity change below about -60%; inconclusive = no clear call, values can overlap the other calls; inactive = above about -39%; note: % is set by controls: 0 for no effect and ±100 for the full control effect
#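 Steps: HFFs plated, 16 h 37C; compounds added; HCMV-luciferase added to MOI 1 PFU/cell; 72 h 37C; OneGlo reagent, 5 min room temperature; luminescence read, normalized to controls.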
# Active calls of the source: *; ? = inconclusive; . = no result shown; ! = repeats disagree; [ ] = remark or other dose. In the library only some 20% were active in any assay of this set; here they are far more common. Unless noted, calls come from the whole dose curve; as a rule, active = well fitted inhibition curve with a large enough effect; inconclusive = small, poorly fitted or top-dose-only effect, or another doubt; inactive = no such curve, though single readings can be large or run the other way.
SMILES,Pf growth 96h,Shiga toxin inh,Cycloheximide cs,Pf growth 48h,HCMV antiviral
O=C(NCc1ccccc1)c1cc(S(=O)(=O)N2CCOCC2)ccc1F,.,-5,-5,-22%,-13
CC(CCc1ccccc1)NC(=O)c1ccc(NC(=O)c2ccccc2)cc1 (centres undefined),-13%,2,1,?,-31
O=C(O)c1ccc(Br)c(S(=O)(=O)N2CCCC2)c1,13µM*,-11,5,-39%,33
COc1cc2nc(SCc3ccc(Cl)cc3Cl)n(Cc3cccs3)c(=N)c2cc1OC,13µM*,-14,-2,?,?
Cc1ccc(C)n1-c1ccc(-c2ccn[nH]2)cc1,?,71*,36*,?,95
OC(COCc1ccc2c(c1)OCO2)CN1CCCCC1 (centres undefined),12µM*,-9,-2,0%,-33
COc1ccc(C2=C(Nc3ccc(C)cc3)c3ccccc3C2=O)cc1,-15%,-13,1,0.83µM*,-22
CC(C)(C)NC(=O)c1nc2ccccc2s1,14%,47*,21*,-11%,2
CCc1nnc(NC(=O)c2nc(SCc3ccccc3F)ncc2Cl)s1,.,.,.,.,4
CCOc1ccccc1OCC(=O)Nc1nnc(COC)s1,-3%,28,3,20%,-102*
Cc1ccc(NC(=O)c2cc(S(=O)(=O)N3CCc4ccccc43)cn2C)cc1,?,1,-2,?,-16
CCCNC(=O)c1noc2c1CCc1ccccc1-2,-22%,64*,42*,105%,-23
CC(C)Cn1cc(NC(=O)N2CCN(c3ccc(F)cc3)CC2)c2ccccc2c1=O,.,.,.,.,-11
CC(C)n1cc(C(=O)c2cc(Br)ccc2O)cc(C#N)c1=O,2.6µM*,-5,-5,.,-8
CCn1c(NC(=O)c2cccc(Cn3cc(Cl)cn3)c2)nc2ccccc21,?,36,8,10µM*,-68*
Cc1onc(-c2ccccc2)c1C(=O)N/N=C/c1ccco1,21%,-14,-1,88%,-5
CCCC(=O)Nc1ccc(Cl)c(NC(=O)c2cccnc2Cl)c1,0%,21,3,-7%,-14
Cc1sc2ncnc(SCc3ccco3)c2c1C,9%,-4,-3,?,?
CC1C(=O)Nc2ccccc2N1C(=O)c1ccccc1 (centres undefined),16%,-9,-2,5%,-16
CCOC(=O)c1c(O)c2ccccc2oc1=O,11%,-11,-3,5%,21
Cc1ccc2cc(CCNC(=O)c3cccs3)c(=O)[nH]c2c1C,84%,47*,45*,171%,53
Clc1ccc(NN(Cc2ccncc2)c2ccc(Cl)cc2)cc1,.,.,.,.,-5
CC(C)CCn1c(Sc2nc3ccccc3o2)nc2c1c(=O)[nH]c(=O)n2C,-29%,69*,73*,?,-78*
COc1ccc(-c2cn(Cc3ccc4ccccc4c3)nn2)cc1,-4%,-6,1,36%,32
COc1ccc(CCNC2CC(=O)N(CCc3ccccc3)C2=O)cc1OC (centres undefined),19%,-11,-3,.,9
Cc1cccc(NC(=O)CSCc2cc(=O)n3nc(C4CC4)sc3n2)c1,?,3,1,-2%,-18
O=C(COC(=O)c1cccc(-n2cnnn2)c1)c1ccccc1,63%,31*,20*,34%,18
C[C@H](CO)N1C[C@H](C)[C@H](CN(C)C(=O)Nc2ccc(N3CCN(C)CC3)cc2)OCc2cnnn2CCCC1=O,.,.,.,.,8
